Here are results for 8 compounds from PubChem BioAssay (NCATS).

Test [1] can be described thus: qHTS Assay for Lipid Storage Modulators (AID 1519; calls by dose curve; also: potency is read from the fitted curve at half-maximal effect; as to activity change, negative = inhibition: % is scaled to controls: 0 for no effect and ±100 for the full control effect). The conditions noted are these: Drosophila S3 cells, BODIPY lipid droplet/cell ratio, laser cytometry, cells loaded with oleic acid; for activity change, negative = inhibition: at 57.5 µM (top of the series). In short, it runs like this: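 Cells seeded at 5,000 per well were treated with compounds over a concentration series and loaded with oleic acid (400 uM, as added). Lipid droplet fluorescence (488 nm excitation, 500-530 nm channel) was read by laser-scanning cytometry and normalized to 20 uM Triacsin C.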
A general note: qHTS replaces the single test concentration by a dilution series.

Test [2] concerns the target ATP-dependent 6-phosphofructokinase (Trypanosoma brucei brucei) (UniProt O15648). The experiment in a line: qHTS Assay to Find Inhibitors of T. brucei phosphofructokinase: hit validation (AID 492961). Also: % is scaled to controls: 0 for no effect and ±100 for the full control effect. The conditions noted are these: T. brucei PFK, ADP-Glo luminescence; series mostly up to 24.3 µM. In short, it runs like this:
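Luminescence from ADP-Glo reports ADP generated as T. brucei PFK (1.25 nM) phosphorylates 0.5 mM fructose-6-phosphate using 0.1 mM ATP. Reactions ran 45 min at room temperature, pH 8.0.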

For test [3], the target named is Ubiquitin carboxyl-terminal hydrolase 1 (Homo sapiens) (UniProt O94782). The test can be described thus: Inhibitors of USP1/UAF1: Pilot qHTS (AID 504865).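 Also: rhodamine fluorescence freed from ubiquitin-rhodamine substrate followed over time; top concentration of the series differs between compounds; % is scaled to controls: 0 for no effect and ±100 for the full control effect; nearly all actives have a fitted effect of over 35% in size.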 The following applies: purified USP1/UAF1, Ub-rhodamine cleavage fluorescence; series mostly up to 114 µM. The procedure, abridged: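 Enzyme-free wells gave the negative control, while test wells held 1nM USP1/UAF1 preincubated with compound for 15 min at room temperature. Ub-Rho at 150nM final started the reaction, and fluorescence at 480/540 nm was recorded kinetically.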
Sequence of Ubiquitin carboxyl-terminal hydrolase 1 (Homo sapiens) (O94782 whole entry, looked up): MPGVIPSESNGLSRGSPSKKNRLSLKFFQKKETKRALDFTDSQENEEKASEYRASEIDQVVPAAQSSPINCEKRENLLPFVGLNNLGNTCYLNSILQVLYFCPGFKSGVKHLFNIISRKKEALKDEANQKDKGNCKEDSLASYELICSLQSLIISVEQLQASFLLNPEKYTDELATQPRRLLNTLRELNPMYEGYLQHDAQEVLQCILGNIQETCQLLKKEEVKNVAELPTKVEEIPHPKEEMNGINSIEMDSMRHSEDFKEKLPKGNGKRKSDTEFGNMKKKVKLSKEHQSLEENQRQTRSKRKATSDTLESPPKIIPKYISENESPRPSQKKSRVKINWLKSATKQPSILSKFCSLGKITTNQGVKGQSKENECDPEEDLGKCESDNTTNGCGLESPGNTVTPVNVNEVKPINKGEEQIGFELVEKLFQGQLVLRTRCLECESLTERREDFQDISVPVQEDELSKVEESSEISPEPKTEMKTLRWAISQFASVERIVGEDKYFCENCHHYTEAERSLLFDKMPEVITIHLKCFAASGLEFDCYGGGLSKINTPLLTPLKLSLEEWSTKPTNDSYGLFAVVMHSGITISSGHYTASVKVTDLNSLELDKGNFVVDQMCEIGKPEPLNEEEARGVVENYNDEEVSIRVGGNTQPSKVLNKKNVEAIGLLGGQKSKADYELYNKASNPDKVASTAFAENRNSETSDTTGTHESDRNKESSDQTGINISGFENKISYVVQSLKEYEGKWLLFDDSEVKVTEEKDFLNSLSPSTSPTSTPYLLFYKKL

Test [4] has as its target Luciferin 4-monooxygenase (Photinus pyralis) (UniProt P08659). The experiment in a line: Biochemical firefly luciferase enzyme assay for NPC (AID 624030).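 Also: purified P. pyralis luciferase at 10 nM with luciferin and ATP substrate; 0% = DMSO and -100% = full luciferase inhibition by PTC124 control; nearly all actives have a fitted effect of over 70% in size.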 The following applies: purified P. pyralis luciferase, luminescence, 5 min; series mostly up to 24.9 µM. The procedure, abridged: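 Purified P. pyralis luciferase at 10 nM in 50 mM Tris Acetate (final), luminescence read within 5 minutes of enzyme addition to compounds. Activity normalised to PTC124 versus DMSO; concentration-response curves classed by r2, magnitude and activity.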

A short description of test [5]: qHTS profiling for inhibitors of Plasmodium falciparum proliferation (AID 504749). Also: potency is read from the fitted curve at half-maximal effect.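 As to activity, negative = inhibition: 0% = DMSO vehicle and full inhibition = artemisinin control.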 As to all read-outs here: nearly all actives have a fitted effect of over 60% in size. The following applies: P. falciparum in erythrocytes, SYBR Green DNA, 72 h; for activity, negative = inhibition: at 28.7 µM (top of the series). The procedure, abridged: (§1)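 Readout was DNA-dye fluorescence from lysed cultures, ex 485/em 535 nm. Parasitized red cells had grown 72 h with compound; data scaled between 0.29 uM artemisinin and DMSO wells and corrected using vehicle-only plates.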

Test [6] has as its system AS120. Described as above. The conditions noted are these: P. falciparum in erythrocytes, SYBR Green DNA, 72 h; series mostly up to 12.8 µM. In short, it runs like this:
as §1

For test [7], the system named is C2A. The description is as above. The conditions noted are these: P. falciparum in erythrocytes, SYBR Green DNA, 72 h; series mostly up to 12.8 µM. In short, it runs like this:
as §1

For test [8], the system named is CP191. Described as above. The following applies: P. falciparum in erythrocytes, SYBR Green DNA, 72 h; series mostly up to 12.8 µM. In short, it runs like this: as §1
In test [9] the test system is CP217. The description is as above. The conditions noted are these: P. falciparum in erythrocytes, SYBR Green DNA, 72 h; series mostly up to 12.8 µM. In short, it runs like this:
as §1

Test [10] deals with CP305. The test is described as above. The following applies: P. falciparum in erythrocytes, SYBR Green DNA, 72 h; series mostly up to 12.8 µM. The procedure, abridged: as §1
Test [11] concerns CP329. Described as above. The conditions noted are these: P. falciparum in erythrocytes, SYBR Green DNA, 72 h; series mostly up to 12.8 µM. The procedure, abridged: as §1
Test [12] relates to ECU. The description is as above. The following applies: P. falciparum in erythrocytes, SYBR Green DNA, 72 h; series mostly up to 12.8 µM. In short, it runs like this:
as §1

The subject of test [13] is FAB9. The description is as above. The conditions noted are these: P. falciparum in erythrocytes, SYBR Green DNA, 72 h; series mostly up to 12.8 µM. The procedure, abridged: as §1
Test [14] relates to N140. The test is described as above. The conditions noted are these: P. falciparum in erythrocytes, SYBR Green DNA, 72 h; series mostly up to 12.8 µM. The procedure, abridged:
as §1

Test [15] concerns PC15. The description is as above. The conditions noted are these: P. falciparum in erythrocytes, SYBR Green DNA, 72 h; series mostly up to 12.8 µM. In short, it runs like this:
as §1

Test [16] has as its system PC49. Described as above. The following applies: P. falciparum in erythrocytes, SYBR Green DNA, 72 h; series mostly up to 12.8 µM. In short, it runs like this: as §1
In test [17] the test system is TAB165. The description is as above. The following applies: P. falciparum in erythrocytes, SYBR Green DNA, 72 h; series mostly up to 12.8 µM. The procedure, abridged:
as §1

Setting [18] is: measured here: cell count channel max response.
Where [19] appears, read: measured here: lipid channel max response.

Results filed as inconclusive are left out. Active and inactive are the calls of the source. Unless noted, calls follow the shape of the dose curve; as a rule, active = well fitted curve in the direction sought with a large enough effect; inconclusive = small, poorly fitted or top-dose-only effect, or another doubt; inactive = no such curve, though single readings can be large; an effect the other way counts as inactive or inconclusive.

Sequence of ATP-dependent 6-phosphofructokinase (Trypanosoma brucei brucei) (O15648 whole entry, looked up): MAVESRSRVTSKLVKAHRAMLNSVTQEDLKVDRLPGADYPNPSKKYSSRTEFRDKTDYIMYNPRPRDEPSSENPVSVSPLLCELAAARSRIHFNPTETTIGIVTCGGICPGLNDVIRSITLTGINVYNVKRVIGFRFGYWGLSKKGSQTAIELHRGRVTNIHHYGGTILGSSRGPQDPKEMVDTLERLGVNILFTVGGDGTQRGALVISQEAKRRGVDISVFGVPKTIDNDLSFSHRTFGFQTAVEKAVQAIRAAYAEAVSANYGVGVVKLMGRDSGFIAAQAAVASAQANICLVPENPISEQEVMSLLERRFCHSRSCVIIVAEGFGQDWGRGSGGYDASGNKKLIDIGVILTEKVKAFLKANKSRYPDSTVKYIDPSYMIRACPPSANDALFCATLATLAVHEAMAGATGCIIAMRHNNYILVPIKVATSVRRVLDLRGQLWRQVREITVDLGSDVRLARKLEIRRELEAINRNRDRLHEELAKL
Sequence of Luciferin 4-monooxygenase (Photinus pyralis) (P08659 whole entry, looked up): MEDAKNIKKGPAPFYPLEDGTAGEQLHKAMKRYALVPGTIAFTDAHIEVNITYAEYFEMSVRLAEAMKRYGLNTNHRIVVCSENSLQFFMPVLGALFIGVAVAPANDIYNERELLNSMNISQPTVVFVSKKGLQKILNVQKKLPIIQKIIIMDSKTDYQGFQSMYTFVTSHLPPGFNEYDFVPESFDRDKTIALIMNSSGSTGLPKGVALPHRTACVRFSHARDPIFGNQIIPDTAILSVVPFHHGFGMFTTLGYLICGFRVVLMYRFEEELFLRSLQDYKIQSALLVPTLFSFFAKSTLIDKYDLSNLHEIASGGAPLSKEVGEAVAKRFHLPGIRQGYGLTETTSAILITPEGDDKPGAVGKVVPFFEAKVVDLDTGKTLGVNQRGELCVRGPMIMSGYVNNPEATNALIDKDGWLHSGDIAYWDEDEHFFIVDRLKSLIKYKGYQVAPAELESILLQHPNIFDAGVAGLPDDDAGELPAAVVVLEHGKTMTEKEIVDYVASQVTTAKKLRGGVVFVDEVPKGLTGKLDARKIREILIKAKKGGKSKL

Regarding `CC(C)C1CCC(C(=O)NC(Cc2ccccc2)C(=O)O)CC1` (centres undefined), in [1], the activity change, negative = inhibition was 5.23% (inactive). The max response in test [1] (setting [18]) came to 2.86%; in [1] (setting [19]), 10.2%. In addition, the call in [2] was inactive. Also, the Potency result in test [3], in [4], in test [6], in test [7], in test [8] and in [9] was “inactive” throughout. Besides, the Potency result in [10], in [11], in [12], in [13], in test [14] and in [15] was “inactive” each time. Further, the Potency entry in [16] and in test [17] was “inactive” in each case. Moreover, the results for the activity, negative = inhibition in test [5] (parasite line A) and in test [5] (parasite line B) were -12% (inactive) and 8.36% (inactive), respectively.

In the case of `CC1=C(CCC(=O)O)c2cc3nc(cc4[nH]c(cc5[nH]c(cc1n2)c(C)c5C(C)O)c(C)c4C(C)O)C(C)=C3CCC(=O)O` (centres undefined), the activity change, negative = inhibition in [1] was 3.12% (inactive). For the same compound, the max response in test [1] (setting [18]) turned out to be 12.6%; in test [1] (setting [19]), 18.6%. For the same compound, the Potency result in test [3] is “inactive”.

Turning to `Nc1nc2ncc(CNc3ccc(C(=O)NC(CCC(=O)O)C(=O)O)cc3)nc2c(=O)[nH]1` (centres undefined), the activity change, negative = inhibition in test [1] was 5.18% (inactive). Besides, the values for the max response in test [1] (setting [18]) and in test [1] (setting [19]) were 16.9% and 24.2%, respectively. In test [2], the result was inactive. Further, the Potency entry in test [3], in test [4], in test [6], in test [7], in [8] and in test [9] was “inactive” throughout. Besides, the Potency entry in test [10], in test [11], in test [12], in test [13], in test [14] and in [15] was “inactive” each time. The Potency result in test [16] and in test [17] was “inactive” throughout. The activity, negative = inhibition in test [5] (parasite line A) was 10.3% (inactive); in test [5] (parasite line B) it was 16.6% (inactive).

For the compound `COc1cc(C2c3cc4c(cc3C(O[C@@H]3OC5COC(c6cccs6)OC5C(O)C3O)C3COC(=O)C23)OCO4)cc(OC)c1O` (some centres undefined), the Potency in test [1] is 5010 nM (active); in [5] (parasite line A), 1120 nM (active); in test [5] (parasite line B), 2000 nM (active); in test [6], 1000 nM (active); in test [7], 2240 nM (active); in test [8] it was 2240 nM (active). Also, the Potency in test [9] was 2000 nM (active); in [10] it was 1690 nM (active); in [11], 4260 nM (active); in [12], 2510 nM (active); in test [13], 2240 nM (active); in test [14] it was 1000 nM (active). Further, the Potency was 4470 nM (active) in test [15], 4470 nM (active) in test [16] and 1410 nM (active) in [17]. Further, the max response is 22.3% in [1] (setting [18]) and -100% in test [1] (setting [19]). The call in test [2] was inactive. The Potency entry in test [3] and in test [4] was “inactive” in each case.

Regarding `C[C@@H]1O[C@@H](O[C@H]2[C@H](Oc3cc(O)c4c(c3)O[C@H](c3ccc(O)cc3)CC4=O)O[C@H](CO)[C@@H](O)[C@@H]2O)[C@H](O)[C@H](O)[C@H]1O`, the activity change, negative = inhibition in test [1] is -1.6% (inactive). For the same compound, the max response in test [1] (setting [18]) is -6.96%; in test [1] (setting [19]), -9.22%. Further, the Potency result in [3] was “inactive”.

`CC(=O)[C@]1(O)CCC2C3C=C(Cl)C4=CC(=O)C5CC5[C@@]4(C)C3CC[C@]21C` (some centres undefined): the activity change, negative = inhibition in [1] is 8.7% (inactive). Also, the max response in [1] (setting [18]) was 4.22%; in [1] (setting [19]), 14.3%. For the same compound, the Potency result in test [4], in test [6], in test [7], in [8], in [9] and in [10] was “inactive” each time. Moreover, the Potency result in test [11], in test [12], in test [13], in test [14], in test [15] and in [16] was “inactive” throughout. Also, in test [17], the Potency result was “inactive”. Moreover, the activity, negative = inhibition in test [5] (parasite line A) was 6.27% (inactive); in [5] (parasite line B) it was 5.21% (inactive).

For `COC(=O)[C@H]1[C@@H]2C[C@@H]3c4[nH]c5ccccc5c4CCN3C[C@H]2CC[C@H]1O`, the activity change, negative = inhibition in test [1] is 4.52% (inactive). For the same compound, the max response was found to be 12.3% in test [1] (setting [18]) and 17.8% in test [1] (setting [19]). Besides, in test [3], the Potency entry is “inactive”.

On to `CC[C@@]12CCCN3CCc4c(n(c5ccccc45)[C@](O)(C(=O)OC)C1)C32` (some centres undefined), for which the activity change, negative = inhibition in test [1] was 6.08% (inactive). The figures for the max response in test [1] (setting [18]) and in [1] (setting [19]) were 25.6% and 38.6%, respectively. The Potency entry in test [3], in test [4], in [6], in test [7], in [8] and in test [9] was “inactive” in each case. Besides, the Potency result in [10], in [11], in [12], in [13], in test [14] and in test [15] was “inactive” each time. Also, the Potency result in [16] and in test [17] was “inactive” throughout. The activity, negative = inhibition is 4.65% (inactive) in [5] (parasite line A) and -5.85% (inactive) in [5] (parasite line B).
